Shown are actives, neighbours in structure and some others; about 10% of the full set was active somewhere.
3T3 cytotox – NIH 3T3 cell cytotoxicity | Potency, µM (doses to about 96.7 µM), without a hit: top-dose activity change, negative = cytotoxicity, usual class: inhibitors | NIH 3T3 viability, CellTiter-Glo ATP luminescence, 48-72 h | hit rate 4.3% among 94,000; further: nearly all actives have a fitted effect of over 55% in size
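Viability of NIH 3T3 cells after 48 or 72 hr compound treatment at 37 °C was assessed by CellTiter-Glo, with luminescence imaged following a 10 min room-temperature step.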
HEK293 tox – HEK 293 cell cytotoxicity | HEK 293 viability, ATP luminescence (CellTiter-Glo), 48-72 h | Potency, µM (titrated, usually from 115 µM), for inactives: top-dose activity change, negative = cytotoxicity, most hits filed as inhibitors | hit rate 6.6% among 94,000 | AID 1345083; further: nearly all actives have a fitted effect of over 60% in size
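Cytotoxicity was scored by loss of ATP-coupled luminescence (CellTiter-Glo) in HEK 293 cells. Compound treatment ran 48 or 72 hr at 37 degree Celsius, 5% CO2, 95% humidity.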
GPT2 inhibitor – inhibitors of human GPT2 alanine aminotransferase. Recombinant GPT2, coupled pyruvate oxidase/HRP Amplex Red fluorescence. hit rate 0.25% among 100,000. Q8TD30. Potency, µM (top dose mostly 57.7 µM), without a hit: top-dose activity change, negative = inhibition, most hits filed as inhibitors; further: nearly all actives have a fitted effect of over 60% in size
Target sequence (Q8TD30 whole entry, looked up): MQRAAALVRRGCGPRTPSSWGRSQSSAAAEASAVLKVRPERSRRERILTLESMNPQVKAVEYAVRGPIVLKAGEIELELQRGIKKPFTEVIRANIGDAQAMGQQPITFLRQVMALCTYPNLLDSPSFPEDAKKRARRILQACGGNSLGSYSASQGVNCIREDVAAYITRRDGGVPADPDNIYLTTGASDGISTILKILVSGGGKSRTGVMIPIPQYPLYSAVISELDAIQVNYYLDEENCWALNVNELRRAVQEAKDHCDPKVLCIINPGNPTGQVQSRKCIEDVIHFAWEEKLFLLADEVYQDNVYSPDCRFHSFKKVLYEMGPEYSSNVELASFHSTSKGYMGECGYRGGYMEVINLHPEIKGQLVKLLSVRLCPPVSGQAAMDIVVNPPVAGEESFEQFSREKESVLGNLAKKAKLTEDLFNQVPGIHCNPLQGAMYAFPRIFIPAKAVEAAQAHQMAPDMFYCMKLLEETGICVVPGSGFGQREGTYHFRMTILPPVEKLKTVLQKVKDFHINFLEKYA
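Fluorescence read-out: pyruvate from GPT2 turnover coupled to pyruvate oxidase, HRP and Amplex Red (0.2mM ThPP, 0.2U/mL PO and HRP, 50uM Amplex final). Substrates 250uM a-KG, 2mM L-alanine; enzyme 10ng/uL; 30 min RT.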
FLuc inh – blocks purified firefly luciferase enzyme activity; P08659; purified P. pyralis luciferase, luminescence, biochemical; Potency, µM (highest dose often 115 µM), usual class: inhibitors; hit rate 2.5% among 76,000; further: nearly all actives have a fitted effect of over 65% in size
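Purified P. pyralis luciferase (10nM final) in 50mM Tris acetate pH 7.5, 10mM Mg acetate, 0.01% Tween-20, 0.05% BSA with 10uM D-luciferin and 10uM ATP. Compounds titrated qHTS. Luminescence imaged on CCD.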
NPR1 antag – antagonists of human natriuretic peptide receptor Npr1; P16066; HEK293 hNpr1 GloSensor cGMP, ANP-stimulated luminescence; Potency, µM (doses to about 46.3 µM), for inactives: at the highest dose activity change, negative = inhibition, most hits filed as inhibitors; hit rate 1.6% among 76,000; calls by dose curve; further: nearly all actives have a fitted effect of over 60% in size
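Compound pre-incubated 30 min at room temperature on GloSensor-loaded HEK293 cells stably carrying hNpr1 and the pGS-40F cGMP biosensor. Stimulation uses hNppA at 0.1 nM final; luminescence is taken at baseline and 20 min post-agonist.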
Starred values were filed as active, the others as inactive; i = inactive; u = inconclusive; x = no result shown; [ ] = dose if it differs, or a comment. Unless noted, the call rests on the fitted dose curve; in most records, active means well fitted curve in the direction sought with a large enough effect; inconclusive means small, poorly fitted or top-dose-only effect, or another doubt; inactive means no such curve, though single readings can be large; an effect the other way counts as inactive or inconclusive. On the % scale 0 is the no-effect control and ±100 the full control effect; potency means the concentration at half of the fitted maximal effect.

SMILES | 3T3 cytotox | HEK293 tox | GPT2 inhibitor | FLuc inh | NPR1 antag
Cc1cn2nc(C(=O)NC3CCCCC3)cc2c(N2CCCC2)n1 | -7.4% | -2.9% | -15.3% | i | 9.7%
O=C1N2CCCC2CN1C1CCN(Cc2ccc(OC(F)(F)F)cc2)CC1 (centres undefined) | u | 39.8µM* | u | i | u
Cc1ccsc1CN(Cc1ccc(CN(C)S(C)(=O)=O)o1)CC(C)C | u | u | 2.4% | i | -7.4%
CCOc1cc(CN2CCC(C)(c3noc(C4CCOCC4)n3)CC2)ccc1O | 2.1% | -3.4% | i | i | 0.6%
CC(C)CCN1CCOc2cc(C(=O)NCc3ccccc3)ccc2C1 | u | u | -1.2%[88.5 µM] | i | 3.8%[70.6 µM]
COC1CCN(C(=O)Cc2c[nH]c3ncc(-c4ccccc4)cc23)CC1 | u | -1.3%[172 µM] | i | u | -3.0%[70.6 µM]
COCCNC(=O)Cc1ccc(N(Cc2ccccc2)C(=O)c2ccco2)cc1 | -4.1% | -1.5% | i | i | 7.2%
CSCC(=O)N[C@H]1CCN2C(=O)N(c3ccc(C(C)C)cc3)C(=O)[C@@H]2C1 | -28.8%[174 µM] | -11.6%[172 µM] | 1.8%[88.5 µM] | 31.6µM* | -0.9%[70.6 µM]
CCOc1ccccc1C1NC(=O)N(CC(=O)Nc2cccc(Cl)c2)C2=C1C(=O)OC2 (centres undefined) | u | 35.5µM* | -6.4% | i | -21.7%
COCCN1C(=O)c2ccccc2C(C(=O)Nc2ccccc2C)C12CCCCC2 (centres undefined) | u | -26.1% | 2.2% | i | 6.5%
COc1ccccc1-c1ccc(CN2CCC(N[S+](=O)([O-])c3cccs3)C2)cc1 (centres undefined) | u | u | 2.8% | x | x
O=C(c1ccc(-c2ncc3cnc(-c4ccccc4)cn23)cc1)N1CCS(=O)(=O)CC1 | u | 4.9%[172 µM] | 2.2%[88.5 µM] | i | -2.0%[70.6 µM]
CC(C)NC(=O)NCCNC(=O)c1ccc(-c2cncnc2)cc1 | -6.6%[138 µM] | 0.3%[172 µM] | x | x | x
Cn1ncc2c(C(=O)NCC(=O)c3ccccc3)cc(-c3ccccc3F)nc21 | -5.7% | u | x | x | x
Cc1cccc(-c2nc3ccc(C(=O)NCCc4ccccc4)cc3o2)n1 | u | 100µM* | -12.2%[88.5 µM] | x | x
O=C1NCCCCCCN(Cc2cccc(F)c2)[C@H]2CCC[C@@H]12 | u | 79.4µM* | i | i | -15.3%
CCc1cccc2c(C(CC(=O)N3CCc4ccccc4C3)c3cccc4c3OCO4)c[nH]c12 (centres undefined) | 17.8µM* | u | i | i | -9.6%
Cn1cc(C2=C(c3ccc(Cl)cc3Cl)C(=O)NC2=O)c2ccccc21 | x | x | -0.6% | x | x
O=C(NC1CCN(c2nccc(Nc3ccccc3Cl)n2)CC1)c1ccc(F)cc1 | u | u | -1.6% | x | x
Fc1ccccc1CN1CCNc2cc(Nc3ccccc3)ncc2C1 | 50.1µM* | 112µM* | -11.5%[88.5 µM] | 20µM* | -3.4%[70.6 µM]
CN(Cc1ccccc1)C(=O)C[C@@H]1CCNC[C@@H]1Cc1cc(CN(C)c2ccccc2)on1 | 79.4µM* | u | u | i | -15.4%
Cc1noc(C)c1-c1cc(-c2ccccc2C(F)(F)F)cn2cncc12 | u | 70.8µM* | -3.5%[88.5 µM] | i | -23.4%[70.6 µM]
Cc1nc(-c2ccc(F)cc2)n(CC(=O)Nc2cccc(Cl)c2)c(=O)c1CCO | u | u | i | i | -17.5%
CCN1C(=O)C2CC3(CCN(C(=O)c4ccc(Cc5c(C)noc5C)o4)CC3)CN2C1=O (centres undefined) | 2.0% | -3.6% | -1.7% | x | x
CN(C)c1ccc(C(=O)N2CCc3cn(C)c4cccc(c34)C2)cc1 | u | u | -0.3% | i | -9.9%
SMILES | 3T3 cytotox | HEK293 tox | GPT2 inhibitor | FLuc inh | NPR1 antag
Cc1ccc(-c2nnc([C@H]3CCN(C(=O)c4ccccc4)C3)o2)cc1 | -18.6%[174 µM] | u | 3.1%[88.5 µM] | i | -6.9%[70.6 µM]
Cc1cnc(C2CC2)n1C1CCN(S(=O)(=O)c2ccc3c(c2)OCCO3)CC1 | u | u | i | x | x
CC(C)c1ccc(CC(=O)N2CCCc3ncc(C(=O)Nc4ccc5[nH]ccc5c4)cc32)cc1 | u | 35.5µM* | -16.1% | i | -5.8%
Cc1noc2c(N3CCNC(=O)C3)cc(-c3cccs3)nc12 | 31.6µM* | u | 1.1%[88.5 µM] | i | 3.9%[70.6 µM]
CN1C[C@@H](NS(=O)(=O)c2ccc(Cl)cc2)C[C@H]1c1nc(-c2ccc(F)cc2)no1 | u | u | -1.1% | 39.8µM* | -22.0%
Oc1ccc(-c2nc(C3CC3)nc3c2CN(CC2CCCCC2)CC3)cc1 | u | 79.4µM* | -11.5% | i | 1.7%
CCN1c2cc(C(=O)Nc3cccc(Cl)c3)ccc2C(=O)N2CCCCCC21 (centres undefined) | 39.8µM* | u | u | i | -1.6%
c1cncc(Nc2cc3c(cn2)CN(CC2CCCCC2)CCN3)c1 | u | u | -2.8%[88.5 µM] | u | 5.7%[70.6 µM]
OCCc1ccc(Nc2cnc3ccc(-c4ccc(F)cc4)nn23)cc1 | u | u | -23.8%[88.5 µM] | i | -9.2%[70.6 µM]
O=C(C1CCCC1)N1CC2(CCN(Cc3c[nH]c4ccccc34)CC2)Cc2ccccc21 | 12.6µM* | 20µM* | 3.1% | x | x
Cc1cnc(NC(=O)c2ccc3c(c2)OCCN(c2ccccc2)C3)s1 | u | u | i | u | -16.0%[70.6 µM]
Clc1cccc(-c2cnc([C@@H]3COCCN3C3CCCCC3)[nH]2)c1 | u | 79.4µM* | u | i | -2.2%[70.6 µM]
OC(c1cccc(C(F)(F)F)c1)c1nc(Nc2ccc(F)cc2)n[nH]1 (centres undefined) | u | 79.4µM* | 2.8%[88.5 µM] | i | -26.0%[70.6 µM]
O=C(c1[nH]nc2c1COc1ccccc1-2)N1CCC(Cc2nncn2CC2CC2)CC1 | 39.8µM* | -28.3% | i | i | -0.1%
CCOc1ccccc1C(=O)N1CCN(c2cc(-c3ccc(F)cc3)[nH]n2)CC1 | u | u | i | i | -11.1%
COc1ccc(CC(=O)N[C@H]2C[C@@H](c3nc(-c4ccc5ccccc5c4)no3)N(C)C2)cc1 | -4.8% | -12.8% | i | 39.8µM* | -16.1%
CCCCNC(=O)CC(c1cccc2c1OCO2)c1c[nH]c2c(CC)cccc12 (centres undefined) | u | 44.7µM* | i | i | -12.6%
O=C1COc2ccc(-c3ccsc3)nc2CN1Cc1ccccc1 | u | 100µM* | i | i | -24.8%[70.6 µM]
COCc1nc(-c2ccc(OC3CN(C(=O)C(C)Oc4ccccc4)C3)cc2)no1 (centres undefined) | u | 39.8µM* | 1.7% | i | u
COC(=O)[C@@H]1Cc2c([nH]c3ccccc23)[C@H]2C[C@H](NCCCn3ccnc3)C[C@@H](c3ccccc3F)N21 | 5.01µM* | u | 3.9% | i | -0.3%
CC1(CNc2ccccc2)COc2ccc(C(=O)NCc3cccs3)cc2N1 (centres undefined) | u | 100µM* | -9.7%[88.5 µM] | i | -2.1%[70.6 µM]
